The supplement of paper PMC10849652
About 7,900 targets were measured; listed, in parts, are those with a hit and a random draw of the rest. About 0.6% of all pairs of compound and target were hits. Unmarked numbers belong to inactive results.

Key:
Experiment in all cases: log2 fold change, soluble protein after heating vs DMSO (PISA); higher = thermal stabilisation; K562 cells, 10 uM, 30 min; active = over 0.2 and 3.5 SD of the protein, either way, in both replicates (recomputed)
saracatinib = compound: CN1CCN(CCOc2cc(OC3CCOCC3)c3c(Nc4c(Cl)ccc5c4OCO5)ncnc3c2)CC1 [saracatinib]
How it was run: (§1)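 Soluble protein was quantified by TMTpro 16plex LC-MS/MS after channel sums were equalised. It was obtained as the supernatant after 21,000xg for 90 min from pooled aliquots of K562 cells (2×10^6 cells/mL, 10 μM compound, 30 min) heated for 3 min across 48°C-58°C and extracted in PBS with 0.5% NP-40 at 4°C. Thermal stability values are relative to control samples and come from duplicates. They are given as log2 fold changes.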

sotrastaurin = compound: CN1CCN(c2nc(C3=C(c4c[nH]c5ccccc45)C(=O)NC3=O)c3ccccc3n2)CC1 [sotrastaurin]
How it was run: as §1

alvocidib = compound: CN1CC[C@H](c2c(O)cc(O)c3c(=O)cc(-c4ccccc4Cl)oc23)[C@H](O)C1 [alvocidib]
How it was run: as §1

Tubastatin A = compound: CN1CCc2c(c3ccccc3n2Cc2ccc(C(=O)NO)cc2)C1 [Tubastatin A]
How it was run: as §1

[1] = compound: CNC(=O)C1=CC=CC=C1NC2=NC(=NC=C2Cl)NC3=C(C=C(C=C3)N4CCOCC4)OC
How it was run: as §1

defactinib = compound: CNC(=O)c1ccc(Nc2ncc(C(F)(F)F)c(NCc3nccnc3N(C)S(C)(=O)=O)n2)cc1 [defactinib]
How it was run: as §1

rucaparib = compound: CNCc1ccc(-c2[nH]c3cc(F)cc4c3c2CCNC4=O)cc1 [rucaparib]
How it was run: as §1

[2] = compound: CNc1nc(-c2ccc3c(N)n[nH]c3c2)cc(N2C[C@@H](C(=O)NC3CCCCC3)CC[C@H]2C)n1
How it was run: as §1

encorafenib = compound: COC(=O)N[C@@H](C)CNc1nccc(-c2cn(C(C)C)nc2-c2cc(Cl)cc(NS(C)(=O)=O)c2F)n1 [encorafenib]
How it was run: as §1

[3] = compound: COC(=O)[C@H](CCSC)NC(=O)C1=C(C=C(C=C1)NC[C@H](CS)N)C2=CC=CC=C2
How it was run: as §1

Sequence of UniProt Q96JG6 (Q96JG6 whole entry, looked up): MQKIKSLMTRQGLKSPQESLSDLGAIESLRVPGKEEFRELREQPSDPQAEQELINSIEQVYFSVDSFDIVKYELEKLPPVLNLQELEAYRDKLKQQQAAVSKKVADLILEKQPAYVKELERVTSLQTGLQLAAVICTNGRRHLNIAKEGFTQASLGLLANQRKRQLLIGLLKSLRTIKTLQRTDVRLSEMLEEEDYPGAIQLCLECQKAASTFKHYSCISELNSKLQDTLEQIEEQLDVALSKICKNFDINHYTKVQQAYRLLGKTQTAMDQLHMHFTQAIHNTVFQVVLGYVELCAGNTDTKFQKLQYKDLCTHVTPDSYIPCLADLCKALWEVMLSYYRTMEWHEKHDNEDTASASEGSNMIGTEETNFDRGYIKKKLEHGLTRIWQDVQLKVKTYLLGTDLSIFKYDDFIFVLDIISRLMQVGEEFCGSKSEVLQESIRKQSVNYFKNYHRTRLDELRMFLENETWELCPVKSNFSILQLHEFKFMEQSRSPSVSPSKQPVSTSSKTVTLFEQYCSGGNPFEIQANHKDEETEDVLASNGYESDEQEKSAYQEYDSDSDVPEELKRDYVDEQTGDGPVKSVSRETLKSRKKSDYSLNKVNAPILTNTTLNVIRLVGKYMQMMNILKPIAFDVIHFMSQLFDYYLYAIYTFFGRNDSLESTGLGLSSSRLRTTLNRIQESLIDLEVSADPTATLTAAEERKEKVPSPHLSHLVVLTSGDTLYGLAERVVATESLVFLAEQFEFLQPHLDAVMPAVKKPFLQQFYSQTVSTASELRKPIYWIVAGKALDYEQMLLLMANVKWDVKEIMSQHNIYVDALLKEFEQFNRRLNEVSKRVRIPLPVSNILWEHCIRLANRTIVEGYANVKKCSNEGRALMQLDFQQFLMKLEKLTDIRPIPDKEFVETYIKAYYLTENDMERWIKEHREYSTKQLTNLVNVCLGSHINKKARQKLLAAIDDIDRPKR
Sequence of UniProt Q9UL33 (Q9UL33 whole entry, looked up): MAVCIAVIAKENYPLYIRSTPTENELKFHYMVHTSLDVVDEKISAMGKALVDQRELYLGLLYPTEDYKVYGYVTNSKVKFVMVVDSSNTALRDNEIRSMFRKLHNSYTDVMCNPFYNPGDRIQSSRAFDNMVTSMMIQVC
Sequence of UniProt Q9UPU5 (Q9UPU5 whole entry, looked up): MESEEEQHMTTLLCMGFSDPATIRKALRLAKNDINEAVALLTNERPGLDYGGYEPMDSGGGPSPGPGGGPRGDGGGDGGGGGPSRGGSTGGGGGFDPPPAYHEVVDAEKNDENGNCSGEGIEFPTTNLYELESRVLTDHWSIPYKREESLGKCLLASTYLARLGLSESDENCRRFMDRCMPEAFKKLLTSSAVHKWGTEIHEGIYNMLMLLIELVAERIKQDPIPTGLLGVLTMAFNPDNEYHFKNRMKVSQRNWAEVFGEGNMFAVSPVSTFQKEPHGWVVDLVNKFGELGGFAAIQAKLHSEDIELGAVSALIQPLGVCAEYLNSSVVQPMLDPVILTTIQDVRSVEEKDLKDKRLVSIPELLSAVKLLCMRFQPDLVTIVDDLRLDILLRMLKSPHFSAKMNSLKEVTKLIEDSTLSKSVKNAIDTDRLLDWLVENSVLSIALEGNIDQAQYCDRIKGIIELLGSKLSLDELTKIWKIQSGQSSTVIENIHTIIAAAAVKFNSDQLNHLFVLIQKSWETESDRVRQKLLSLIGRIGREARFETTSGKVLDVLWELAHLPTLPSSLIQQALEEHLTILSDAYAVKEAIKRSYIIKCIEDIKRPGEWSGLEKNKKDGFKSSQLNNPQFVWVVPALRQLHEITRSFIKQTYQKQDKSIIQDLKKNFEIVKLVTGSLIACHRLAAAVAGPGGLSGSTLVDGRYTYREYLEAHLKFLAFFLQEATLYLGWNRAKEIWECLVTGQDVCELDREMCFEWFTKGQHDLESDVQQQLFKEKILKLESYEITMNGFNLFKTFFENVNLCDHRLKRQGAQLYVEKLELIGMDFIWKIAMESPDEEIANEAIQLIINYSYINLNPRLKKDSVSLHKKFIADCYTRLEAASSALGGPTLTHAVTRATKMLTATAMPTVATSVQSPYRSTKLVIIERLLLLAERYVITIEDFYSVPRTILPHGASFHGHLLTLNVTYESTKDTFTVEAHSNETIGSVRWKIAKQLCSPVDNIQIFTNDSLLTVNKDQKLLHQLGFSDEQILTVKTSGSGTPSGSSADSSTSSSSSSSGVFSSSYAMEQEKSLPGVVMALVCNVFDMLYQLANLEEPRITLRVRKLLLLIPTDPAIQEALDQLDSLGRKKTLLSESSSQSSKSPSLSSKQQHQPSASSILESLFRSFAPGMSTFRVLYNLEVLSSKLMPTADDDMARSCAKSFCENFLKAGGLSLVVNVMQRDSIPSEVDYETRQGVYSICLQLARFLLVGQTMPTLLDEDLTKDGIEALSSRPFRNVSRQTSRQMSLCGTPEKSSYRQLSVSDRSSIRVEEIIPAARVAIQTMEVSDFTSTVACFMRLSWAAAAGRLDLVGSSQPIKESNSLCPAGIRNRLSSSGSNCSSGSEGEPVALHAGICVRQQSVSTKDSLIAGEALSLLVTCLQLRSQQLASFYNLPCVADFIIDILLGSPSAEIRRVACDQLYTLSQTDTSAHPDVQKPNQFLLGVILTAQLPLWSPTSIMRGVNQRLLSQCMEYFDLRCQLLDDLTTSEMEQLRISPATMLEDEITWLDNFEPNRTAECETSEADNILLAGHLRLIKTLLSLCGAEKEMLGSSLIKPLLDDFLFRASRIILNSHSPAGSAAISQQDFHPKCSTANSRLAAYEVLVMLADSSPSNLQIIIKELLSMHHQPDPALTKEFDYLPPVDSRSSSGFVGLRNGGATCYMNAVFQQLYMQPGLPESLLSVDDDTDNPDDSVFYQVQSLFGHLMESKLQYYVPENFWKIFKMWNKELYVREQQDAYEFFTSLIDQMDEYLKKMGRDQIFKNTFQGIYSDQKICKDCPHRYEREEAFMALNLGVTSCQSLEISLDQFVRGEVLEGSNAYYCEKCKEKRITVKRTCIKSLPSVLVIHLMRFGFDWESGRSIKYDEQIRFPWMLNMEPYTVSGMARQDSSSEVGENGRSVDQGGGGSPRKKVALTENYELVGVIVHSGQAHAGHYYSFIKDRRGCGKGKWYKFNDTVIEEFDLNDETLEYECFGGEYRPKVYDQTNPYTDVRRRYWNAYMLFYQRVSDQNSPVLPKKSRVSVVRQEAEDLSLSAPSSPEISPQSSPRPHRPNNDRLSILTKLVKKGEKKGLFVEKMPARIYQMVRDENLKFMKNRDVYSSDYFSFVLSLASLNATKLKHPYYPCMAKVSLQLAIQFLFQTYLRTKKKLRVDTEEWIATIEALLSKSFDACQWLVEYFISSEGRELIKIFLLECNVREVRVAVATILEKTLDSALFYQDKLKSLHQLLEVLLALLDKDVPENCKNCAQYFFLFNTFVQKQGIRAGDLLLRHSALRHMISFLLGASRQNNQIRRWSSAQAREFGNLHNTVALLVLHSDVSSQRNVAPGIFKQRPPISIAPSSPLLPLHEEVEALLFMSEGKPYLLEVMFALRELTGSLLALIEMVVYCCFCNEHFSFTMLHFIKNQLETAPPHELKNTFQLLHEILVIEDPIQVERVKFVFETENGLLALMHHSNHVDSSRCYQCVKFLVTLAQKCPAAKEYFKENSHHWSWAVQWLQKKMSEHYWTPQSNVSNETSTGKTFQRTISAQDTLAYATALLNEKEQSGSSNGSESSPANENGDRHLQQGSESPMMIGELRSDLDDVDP
Sequence of UniProt Q96DX7 (Q96DX7 whole entry, looked up): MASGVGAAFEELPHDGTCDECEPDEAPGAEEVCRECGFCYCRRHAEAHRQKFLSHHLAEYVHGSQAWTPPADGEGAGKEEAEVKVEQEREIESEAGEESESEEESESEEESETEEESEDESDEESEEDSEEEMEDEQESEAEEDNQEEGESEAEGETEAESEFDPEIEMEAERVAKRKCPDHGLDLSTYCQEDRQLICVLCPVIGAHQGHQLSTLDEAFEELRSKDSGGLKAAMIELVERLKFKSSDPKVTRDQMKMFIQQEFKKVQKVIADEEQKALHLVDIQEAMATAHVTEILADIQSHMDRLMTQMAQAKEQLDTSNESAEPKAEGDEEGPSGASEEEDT
Sequence of UniProt O43396 (O43396 whole entry, looked up): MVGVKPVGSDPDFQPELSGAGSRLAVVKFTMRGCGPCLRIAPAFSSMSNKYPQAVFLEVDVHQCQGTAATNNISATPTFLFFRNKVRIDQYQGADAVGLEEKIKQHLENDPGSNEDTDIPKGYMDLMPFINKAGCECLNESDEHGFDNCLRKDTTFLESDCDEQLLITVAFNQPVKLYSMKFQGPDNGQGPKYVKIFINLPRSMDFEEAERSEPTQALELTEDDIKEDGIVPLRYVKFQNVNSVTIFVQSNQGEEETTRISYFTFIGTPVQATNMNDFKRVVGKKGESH
Sequence of UniProt Q9NUM4 (Q9NUM4 whole entry, looked up): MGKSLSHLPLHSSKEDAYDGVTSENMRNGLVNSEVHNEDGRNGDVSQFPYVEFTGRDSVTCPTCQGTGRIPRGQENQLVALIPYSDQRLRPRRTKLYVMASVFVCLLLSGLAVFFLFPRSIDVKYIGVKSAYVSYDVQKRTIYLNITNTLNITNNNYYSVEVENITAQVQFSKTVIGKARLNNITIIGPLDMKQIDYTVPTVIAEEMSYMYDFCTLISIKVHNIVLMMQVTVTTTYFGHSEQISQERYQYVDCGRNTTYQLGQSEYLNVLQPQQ
Sequence of UniProt O95801 (O95801 whole entry, looked up): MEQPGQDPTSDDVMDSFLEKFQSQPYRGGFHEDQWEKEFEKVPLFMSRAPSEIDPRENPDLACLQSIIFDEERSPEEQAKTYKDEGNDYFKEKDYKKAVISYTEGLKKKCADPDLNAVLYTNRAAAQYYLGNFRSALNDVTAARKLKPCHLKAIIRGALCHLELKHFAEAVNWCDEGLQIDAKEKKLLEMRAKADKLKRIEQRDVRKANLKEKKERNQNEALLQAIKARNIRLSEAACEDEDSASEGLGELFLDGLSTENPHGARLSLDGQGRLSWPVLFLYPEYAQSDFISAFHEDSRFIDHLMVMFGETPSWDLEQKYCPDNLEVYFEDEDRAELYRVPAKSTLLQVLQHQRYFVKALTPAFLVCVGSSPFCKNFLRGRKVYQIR

Row | Target | log2 fold change (saracatinib) | log2 fold change (sotrastaurin) | log2 fold change (alvocidib) | log2 fold change (Tubastatin A) | log2 fold change [1] | log2 fold change (defactinib) | log2 fold change (rucaparib) | log2 fold change [2] | log2 fold change (encorafenib) | log2 fold change [3]
1 | TMEM8A (UniProt Q9HCN3) | 0.059 | -0.099 | -0.009 | 0.108 | -0.042 | -0.039 | 0.004 | 0.02 | 0.037 | -0.191
2 | UBIAD1 (UniProt Q9Y5Z9) | 0.003 | 0.208 | 0.021 | -0.078 | 0.054 | 0.002 | 0.473 (active) | -0.053 | -0.035 | -0.039
3 | TPR (UniProt P12270) | 0.152 | -0.147 | -0.012 | -0.035 | 0.239 | 0.005 | -0.043 | -0.112 | -0.047 | 0.023
4 | UBAP2L isoform 5 (UniProt Q14157) | 0.017 | 0.013 | 0.038 | -0.006 | -0.096 | 0.009 | 0.018 | -0.006 | -0.018 | 0.015
5 | TRAPPC2L (UniProt Q9UL33) | -0.07 | -0.101 | -0.015 | 0.011 | -0.376 (active) | -0.032 | 0.03 | -0.026 | 0.012 | -0.042
6 | TMEM208 (UniProt Q9BTX3) | -0.047 | -0.02 | -0.039 | 0.003 | -0.142 | -0.023 | -0.045 | -0.099 | 0.145 | -0.164
7 | TMEM70 (UniProt Q9BUB7) | 0.106 | 0.028 | 0.015 | 0.011 | 0.142 | -0.004 | -0.057 | -0.001 | 0.009 | 0
8 | TMEM106B (UniProt Q9NUM4) | 0.123 | 0.027 | 0.02 | -0.121 | -0.037 | 0.021 | -0.007 | -0.145 | -0.037 | -0.059
9 | VPS50 (UniProt Q96JG6) | -0.108 | -0.089 | -0.07 | 0.036 | 0.04 | -0.11 | 0.033 | -0.012 | 0.1 | -0.022
10 | UTP4 (UniProt Q969X6) | 0.05 | 0.013 | 0.104 | -0.097 | 0.015 | 0.178 | 0.086 | 0.002 | -0.016 | 0.041
11 | VRK1 (UniProt Q99986) | -0.057 | 0.152 | 0.285 | 0.07 | 0.05 | -0.041 | 0.048 | 0.108 | 0.043 | -0.04
12 | TRIM44 (UniProt Q96DX7) | 0.035 | -0.076 | -0.008 | 0.116 | -0.01 | -0.053 | -0.092 | -0.026 | 0.032 | 0.025
13 | UBE2J1 (UniProt Q9Y385) | 0.019 | -0.016 | -0.073 | 0.26 | -0.046 | -0.133 | 0.048 | 0.204 | 0.001 | 0.035
14 | USP25 isoform 3 (UniProt Q9UHP3) | 0.045 | -0.003 | -0.031 | 0.061 | 0.044 | -0.045 | 0.019 | -0.028 | 0.01 | -0.033
15 | UBLCP1 (UniProt Q8WVY7) | 0.036 | -0.032 | 0.024 | 0.147 | 0.027 | -0.016 | -0.068 | -0.038 | 0.088 | -0.034
16 | USP15 (UniProt Q9Y4E8) | -0.013 | -0.093 | -0.069 | 0.014 | 0.049 | -0.093 | 0.032 | 0.019 | 0.061 | -0.031
17 | USP7 (UniProt Q93009) | -0.087 | -0.083 | -0.147 | 0.023 | -0.106 | -0.104 | 0.03 | 0.152 | 0.057 | -0.06
18 | TRMT2A (UniProt Q8IZ69) | -0.011 | -0.076 | -0.045 | -0.005 | -0.049 | -0.031 | 0.084 | 0.094 | 0.056 | -0.094
19 | WARS2 (UniProt Q9UGM6) | -0.037 | 0.014 | -0.08 | -0.04 | 0.018 | -0.065 | 0.04 | 0.006 | -0.011 | -0.057
20 | UNC119B (UniProt A6NIH7) | -0.076 | 0.013 | -0.206 | 0.124 | -0.031 | -0.064 | 0.133 | 0.316 | 0.026 | -0.048
21 | VRK2 (UniProt Q86Y07) | -0.036 | 0.075 | 0.4 (active) | 0.014 | -0.102 | 0.106 | -0.039 | -0.017 | -0.001 | -0.092
22 | USP24 (UniProt Q9UPU5) | 0.033 | 0.092 | -0.061 | -0.143 | 0.034 | -0.079 | -0.03 | 0.278 | 0.048 | -0.034
23 | TXNL1 (UniProt O43396) | -0.008 | -0.068 | -0.1 | 0.215 | 0.034 | -0.085 | 0.019 | 0.024 | 0.062 | -0.045
24 | TOE1 (UniProt Q96GM8) | 0.025 | -0.016 | 0.221 | 0.031 | 0.122 | 0.193 | -0.066 | 0.05 | 0.017 | 0.05
25 | UBR2 (UniProt Q8IWV8) | -0.065 | -0.024 | 0.132 | 0.098 | -0.014 | -0.052 | -0.012 | 0.145 | 0.143 | 0.085
26 | UBAP2L isoform 1 (UniProt Q14157) | -0.001 | 0.063 | -0.092 | -0.016 | 0.038 | -0.02 | -0.017 | -0.073 | -0.014 | -0.015
27 | TTC4 (UniProt O95801) | -0.09 | -0.11 | -0.146 | 0.055 | 0.078 | -0.169 | 0.04 | 0.051 | 0.049 | -0.055
28 | XPO5 (UniProt Q9HAV4) | 0 | -0.087 | -0.102 | -0.03 | 0.008 | -0.142 | -0.028 | 0.026 | 0.054 | -0.004
29 | TOM1L1 (UniProt O75674) | -0.003 | 0.019 | -0.046 | -0.066 | -0.043 | -0.042 | -0.02 | -0.026 | -0.042 | -0.041
